The text below walks through data of PubChem BioAssay (EPA / NIEHS).

Activity calls are given as the source filed them. How the source made its calls: active means hit-call score of the fitted dose curve at least 0.9, where 1 is the maximum; inactive means score below 0.9.

Read-out in experiment [1]: Interleukin-1 alpha (IL1a), IL1A (gene 3552)
Kind of experiment: BSK_KF3CT_IL1a: BioMAP Diversity Plus: KF3CT Assay for Interleukin-1 alpha (IL1a) Biomarker Activity (AID 2283070). As to conditions: primary human keratinocytes with fibroblasts; actives raise or lower the signal. Summed up: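 Primary skin co-culture (keratinocytes, foreskin fibroblasts), 24 h exposure; ELISA for IL-1a; bidirectional curve fit vs DMSO.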

Read-out in experiment [2]: TIMP metallopeptidase inhibitor 2 (TIMP2), TIMP2 (gene 7077)
Kind of experiment: BSK_KF3CT_TIMP2: BioMAP Diversity Plus: KF3CT Assay for TIMP metallopeptidase inhibitor 2 (TIMP2) Biomarker Activity (AID 2283071). As to conditions: primary human keratinocytes with fibroblasts; actives raise or lower the signal. Summed up:
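ELISA readout of TIMP-2 in keratinocyte plus foreskin fibroblast co-cultures (human skin primary cells), 24 h post-dose. Gain or loss of signal fitted relative to DMSO.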

Read-out in experiment [3]: Transforming growth factor beta 1 (TGFb1), TGFB1 (gene 7040)
As to the kind of experiment: BSK_KF3CT_TGFb1: BioMAP Diversity Plus: KF3CT Assay for Transforming growth factor beta 1 (TGFb1) Biomarker Activity (AID 2283072). As to conditions: primary human keratinocytes with fibroblasts; actives raise or lower the signal. A digest of the protocol:
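Read-out: ELISA for TGF-b1 in keratinocyte/foreskin fibroblast human skin co-culture, 24 h after dosing; bidirectional curve fit vs DMSO baseline; gain or loss of signal scored.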

Read-out in experiment [4]: C-C motif chemokine 2 (Homo sapiens) (UniProt P13500)
Kind of experiment: BSK_KF3CT_MCP1: BioMAP Diversity Plus: KF3CT Assay for Monocyte Chemoattractant Protein 1 (MCP1/CCL2) Biomarker Activity (AID 2283073). As to conditions: primary human keratinocytes with fibroblasts; actives raise or lower the signal. Summed up: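 ELISA read-out of MCP-1, 24 h post-dose, in primary human skin keratinocytes co-cultured with fibroblasts. Parallel SRB staining monitors cytotoxicity; changes fitted both directions relative to DMSO.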

Read-out in experiment [5]: Matrix Metallopeptidase 9 (MMP9), MMP9 (gene 4318)
Kind of experiment: BSK_KF3CT_MMP9: BioMAP Diversity Plus: KF3CT Assay for Matrix Metallopeptidase 9 (MMP9) Biomarker Activity (AID 2283074).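 On AC50: MMP9 protein level quantified by ELISA in the co-culture.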 As to conditions: primary human keratinocytes with fibroblasts; actives raise or lower the signal. A digest of the protocol: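 ELISA read-out of MMP-9 at 24 h post-dosing in a co-culture of human skin keratinocytes and foreskin fibroblasts. Gain or loss of signal was fitted in both directions against DMSO.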

Read-out in experiment [6]: CD40, CD40 (gene 958)
As to the kind of experiment: BSK_LPS_CD40: BioMAP Diversity Plus: LPS Assay for CD40 Biomarker Activity (AID 2283076). As to conditions: primary human HUVEC with PBMC; actives raise or lower the signal. Summed up: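 In the LPS system of human endothelial cells with peripheral blood mononuclear cells, CD40 levels were read by ELISA 24 h post-treatment. Signal changes in either direction were fitted against the DMSO baseline, with parallel SRB protein staining.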

Read-out in experiment [7]: E-selectin (Homo sapiens) (UniProt P16581)
Kind of experiment: BSK_LPS_Eselectin: BioMAP Diversity Plus: LPS Assay for Eselectin Biomarker Activity (AID 2283077). As to conditions: primary human HUVEC with PBMC; actives raise or lower the signal. Summed up: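 E-selectin ELISA on LPS-stimulated endothelial cell/PBMC co-cultures, read 24 h post-treatment; gains and losses fitted against DMSO. Parallel SRB staining (0.1% SRB after 10% TCA fixation, 560 nm) flags overt cytotoxicity.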

Read-out in experiment [8]: Interleukin-8 (IL8), CXCL8 (gene 3576)
As to the kind of experiment: BSK_LPS_IL8: BioMAP Diversity Plus: LPS Assay for Interleukin-8 (IL8) Biomarker Activity (AID 2283078). As to conditions: primary human HUVEC with PBMC; actives raise or lower the signal. Summed up: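 ELISA read-out of IL-8 after 24 h chemical treatment of LPS-activated endothelial/PBMC human primary co-cultures. Changes either up or down relative to DMSO; overt cytotoxicity checked by sulforhodamine B staining in parallel wells.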

A short description of experiment [9]: BSK_LPS_SRB: Viability Assessment in the BioMAP Diversity Plus: LPS Assay (AID 2283079).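 Further: total protein by sulforhodamine B absorbance as a cytotoxicity measure; measured one day after compound addition.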 As to conditions: primary human HUVEC with PBMC. A digest of the protocol:
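SRB viability endpoint: cells fixed with 10% TCA, stained with 0.1% SRB, read at 560 nm, 24 h post-dose. HUVEC/PBMC co-culture; signal change in either direction scored relative to DMSO.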

Read-out in experiment [10]: Interleukin-1 alpha (IL1a), IL1A (gene 3552)
As to the kind of experiment: BSK_LPS_IL1a: BioMAP Diversity Plus: LPS Assay for Interleukin-1 alpha (IL1a) Biomarker Activity (AID 2283080). As to conditions: primary human HUVEC with PBMC; actives raise or lower the signal. Summed up:
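Readout is IL-1a level by ELISA, 24 h post-dose, fitted as gain or loss relative to DMSO. System: LPS-activated human primary co-culture of vascular endothelium and peripheral blood mononuclear cells, with parallel SRB total-protein cytotoxicity.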

Read-out in experiment [11]: Monocyte Chemoattractant Protein-1 (MCP1), CCL2 (gene 6347)
Kind of experiment: BSK_LPS_MCP1: BioMAP Diversity Plus: LPS Assay for Monocyte Chemoattractant Protein-1 (MCP1) Biomarker Activity (AID 2283081).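 On AC50: secreted MCP-1 protein quantified by ELISA in culture supernatant.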 As to conditions: primary human HUVEC with PBMC; actives raise or lower the signal. A digest of the protocol: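 Secreted MCP-1 read by ELISA at 24 h post-dosing in an LPS-activated co-culture of endothelial cells with peripheral blood mononuclear cells. Fits run in both directions, DMSO as baseline; parallel SRB staining tracks overt cytotoxicity.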

A short description of experiment [12]: BSK_LPS_PGE2: BioMAP Diversity Plus: LPS Assay for Prostaglandin E2 (PGE2) Biomarker Activity (AID 2283082).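 On AC50: secreted prostaglandin E2 measured by ELISA in LPS-stimulated co-culture.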 As to conditions: primary human HUVEC with PBMC; actives raise or lower the signal. A digest of the protocol: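 ELISA read-out of PGE2 from human umbilical vein endothelial cells co-cultured with peripheral blood mononuclear cells under LPS, 24 h post-dose. Gain or loss of signal scored relative to DMSO baseline.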

Read-out in experiment [13]: Macrophage colony-stimulating factor (MCSF), CSF1 (gene 1435)
As to the kind of experiment: BSK_LPS_MCSF: BioMAP Diversity Plus: LPS Assay for Macrophage colony-stimulating factor (MCSF) Biomarker Activity (AID 2283083). As to conditions: primary human HUVEC with PBMC; actives raise or lower the signal. A digest of the protocol: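 Bidirectional fitting against DMSO was applied to M-CSF levels read by ELISA at 24 h post-dose. The system pairs human umbilical vein endothelium with peripheral blood mononuclear cells; parallel SRB staining tracked cytotoxicity.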

Read-out in experiment [14]: Tumor necrosis factor (Homo sapiens) (UniProt P01375)
Kind of experiment: BSK_LPS_TNFa: BioMAP Diversity Plus: LPS Assay for Tumour Necrosis Factor alpha (TNFa) Biomarker Activity (AID 2283085).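 On AC50: TNFa protein level quantified by ELISA in the co-culture.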 As to conditions: primary human HUVEC with PBMC; actives raise or lower the signal. Summed up:
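HUVEC/PBMC co-culture, LPS-stimulated; 24 h post-dose; TNFa by ELISA; gain or loss of signal fitted bidirectionally vs DMSO baseline.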

Read-out in experiment [15]: Vascular cell adhesion molecule 1 (VCAM1), VCAM1 (gene 7412)
Kind of experiment: BSK_LPS_VCAM1: BioMAP Diversity Plus: LPS Assay for Vascular cell adhesion molecule 1 (VCAM1) Biomarker Activity (AID 2283086). As to conditions: primary human HUVEC with PBMC; actives raise or lower the signal. Summed up: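 ELISA read-out of VCAM-1 at 24 h post-dosing in an LPS-driven HUVEC/PBMC primary human co-culture; gain or loss of signal fitted bidirectionally against DMSO baseline. Cytotoxicity tracked in parallel cultures by SRB total-protein staining.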

Read-out in experiment [16]: CD38, CD38 (gene 952)
As to the kind of experiment: BSK_SAg_CD38: BioMAP Diversity Plus: SAg Assay for CD38 Biomarker Activity (AID 2283087). As to conditions: primary human HUVEC with PBMC; actives raise or lower the signal. Summed up: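 Measures CD38 on a human endothelial/PBMC co-culture driven by SEB and TSST-1, 24 h after compound exposure, using ELISA with fluorescence detection; DMSO defines baseline for bidirectional curve fitting.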

Read-out in experiment [17]: CD69, CD69 (gene 969)
As to the kind of experiment: BSK_SAg_CD69: BioMAP Diversity Plus: SAg Assay for CD69 Biomarker Activity (AID 2283089).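 On AC50: cell surface CD69 protein quantified by ELISA with fluorescence detection.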 As to conditions: primary human HUVEC with PBMC; actives raise or lower the signal. A digest of the protocol: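 ELISA, fluorescence read-out: CD69 on human umbilical vein endothelial cell + PBMC co-culture, 24 h post-dosing. Gain or loss of signal fitted bidirectionally against DMSO baseline.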

Read-out in experiment [18]: CD40, CD40 (gene 958)
Kind of experiment: BSK_SAg_CD40: BioMAP Diversity Plus: SAg Assay for CD40 Biomarker Activity (AID 2283088). As to conditions: primary human HUVEC with PBMC; actives raise or lower the signal. A digest of the protocol: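 CD40 is measured by fluorescence ELISA in an endothelial/PBMC primary human co-culture at 24 h post-dose. Fitting is bidirectional, DMSO baseline. Parallel SRB staining (560 nm) flags cytotoxicity.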

In general, AC50 refers to the midpoint of the concentration-response curve, whichever way the signal moves.

Tumor necrosis factor (Homo sapiens), sequence (P01375 whole entry, looked up): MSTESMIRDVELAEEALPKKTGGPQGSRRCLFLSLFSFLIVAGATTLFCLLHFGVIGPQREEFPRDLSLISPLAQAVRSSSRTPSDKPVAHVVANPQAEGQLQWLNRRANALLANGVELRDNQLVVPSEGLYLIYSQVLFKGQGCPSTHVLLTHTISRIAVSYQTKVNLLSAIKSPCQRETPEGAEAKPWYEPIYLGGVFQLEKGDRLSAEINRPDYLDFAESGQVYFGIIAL
E-selectin (Homo sapiens), sequence (P16581 whole entry, looked up): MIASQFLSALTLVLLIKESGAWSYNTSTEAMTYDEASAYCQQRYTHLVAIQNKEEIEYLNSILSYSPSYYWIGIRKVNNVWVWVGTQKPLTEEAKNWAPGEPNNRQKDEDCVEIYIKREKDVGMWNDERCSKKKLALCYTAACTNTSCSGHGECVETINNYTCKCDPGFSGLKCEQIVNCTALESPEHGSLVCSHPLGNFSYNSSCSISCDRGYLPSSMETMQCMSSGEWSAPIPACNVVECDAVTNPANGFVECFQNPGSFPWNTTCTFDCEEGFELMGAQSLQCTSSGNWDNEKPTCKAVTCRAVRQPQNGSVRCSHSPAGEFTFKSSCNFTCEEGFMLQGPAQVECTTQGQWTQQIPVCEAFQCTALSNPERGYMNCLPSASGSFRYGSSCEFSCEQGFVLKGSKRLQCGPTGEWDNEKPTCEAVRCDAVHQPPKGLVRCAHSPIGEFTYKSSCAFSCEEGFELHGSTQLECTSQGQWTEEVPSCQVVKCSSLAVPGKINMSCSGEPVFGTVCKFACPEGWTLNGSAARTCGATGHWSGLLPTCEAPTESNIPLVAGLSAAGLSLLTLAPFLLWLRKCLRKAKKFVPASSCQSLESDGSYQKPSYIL

Turning to `O=C1CCCCCCCCCCC1`, the outcome in experiment [1], in experiment [2], in [3], in experiment [4], in experiment [5] and in experiment [6] was inactive. The outcome in experiment [7], in [8], in experiment [9], in experiment [10], in [11] and in [12] was inactive. The outcome in experiment [13], in experiment [14], in [15], in [16] and in experiment [17] was inactive.

As for `CCCCCCCCCCCC(C)=O`, the result in experiment [1], in experiment [3], in [5], in experiment [8], in experiment [9] and in [10] was inactive. The outcome in [11], in experiment [12] and in experiment [13] was inactive. In addition, the AC50 in experiment [2] was 3.97 µM (active); in experiment [4], 31.5 µM (active); in experiment [6] it was 31.3 µM (active); in experiment [7], 23.9 µM (active); in experiment [14], 29.2 µM (active); in experiment [15], 30.8 µM (active). Also, the AC50 in [16] is 31.6 µM (active); in [17] it was 31.1 µM (active).

In the case of `C=CC(=O)OCC(C)OCC(C)OCC(C)OC(=O)C=C` (centres undefined), the AC50 in experiment [1] is 20 µM (active); in experiment [4], 10.4 µM (active); in experiment [5], 14.7 µM (active); in experiment [6] it was 6.73 µM (active); in experiment [7], 9.34 µM (active); in [8], 11.9 µM (active). Moreover, the AC50 in experiment [9] was 22.9 µM (active); in experiment [10] it was 9.53 µM (active); in experiment [11], 9.18 µM (active); in [12] it was 5.46 µM (active); in experiment [13], 10 µM (active); in experiment [15] it was 8.45 µM (active). For the same compound, the AC50 in experiment [16] is 7.74 µM (active); in experiment [18], 8.77 µM (active); in [17] it was 7.77 µM (active). In addition, the outcome in experiment [2], in [3] and in experiment [14] was inactive.

For the compound `CCCCCCCCC(CO)CCCCCC` (centres undefined), the outcome in experiment [1], in [2], in experiment [3], in [4], in experiment [5] and in experiment [6] was inactive. Moreover, the result in experiment [7], in experiment [8], in experiment [9], in experiment [10], in [11] and in [12] was inactive. Besides, the outcome in experiment [13], in [14], in experiment [15], in experiment [16] and in experiment [17] was inactive.
